The whole screen tested about 5,500 compounds, of which about 2,000 (36%) were called active. Not shown: some 18% with an inconclusive outcome. Rule as the data show it: active = normalized growth mostly below about 0.91 (no sharp cut-off); inconclusive = no clear call, values can overlap the other calls; inactive = mostly above about 0.92. This is one part of the list.
Assay: chemical genetic growth profiling, strain panel (AID 1159580);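 also: tested at 20 µM; growth read once vehicle control cultures reached saturation at 30 °C; 1 = growth at the plate median or of vehicle wells; lower values mean less growth of the strain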
Details: S. cerevisiae deletion strains, growth OD

Measured: normalized growth

O=C(NCC(c1ccccc1)c1c[nH]c2ccccc12)c1ccc(C(F)(F)F)cc1 (stereo unspecified)
active: locus YHR030C, strain SLT2, hits give low values 0.807 | locus YLR113W, strain HOG1, hits give low values 0.859
inactive: locus YAR019C, strain CDC15, hits give low values 0.974 | locus YBL105C, strain PKC1, hits give low values 0.98 | locus YBR135W, strain CKS1, hits give low values 0.998 | locus YBR136W, strain MEC1, hits give low values 0.986 | locus YBR160W, strain CDC28, hits give low values 0.981 | locus YDL017W, strain CDC7, hits give low values 0.985 | locus YDL028C, strain MPS1, hits give low values 0.993 | locus YDL101C, strain DUN1, hits give low values 0.985 | locus YDL108W, strain KIN28, hits give low values 0.992 | locus YDL132W, strain cdc53, hits give low values 0.992 | locus YDL214C, strain PRR2, hits give low values 1.15 | locus YDR052C, strain DBF4, hits give low values 0.993 | locus YDR054C, strain cdc34, hits give low values 0.984 | locus YDR226W, strain ADK1, hits give low values 0.971 | locus YDR477W, strain SNF1, hits give low values 0.98 | locus YER123W, strain YCK3, hits give low values 0.971 | locus YER133W, strain GLC7, hits give low values 0.979 | locus YFL009W, strain cdc4, hits give low values 1.04 | locus YFL029C, strain CAK1, hits give low values 0.989 | locus YFR003C, strain YPI1, hits give low values 1.01 | locus YFR019W, strain FAB1, hits give low values 0.984 | locus YFR028C, strain CDC14, hits give low values 0.979 | locus YGR040W, strain KSS1, hits give low values 1 | locus YGR052W, strain FMP48, hits give low values 1.02 | locus YGR092W, strain DBF2, hits give low values 0.993 | locus YHR079C, strain IRE1, hits give low values 0.981 | locus YHR082C, strain KSP1, hits give low values 1.04 | locus YHR205W, strain SCH9, hits give low values 1.01 | locus YIL147C, strain SLN1, hits give low values 0.985 | locus YJL095W, strain BCK1, hits give low values 0.996 | locus YJL128C, strain PBS2, hits give low values 0.932 | locus YJL157C, strain FAR1, hits give low values 0.989 | locus YJR016C, strain ILV3, hits give low values 0.99 | locus YJR066W, strain TOR1 (second series), hits give low values 0.97 | locus YJR066W, strain TOR1, hits give low values 0.998 | locus YKL048C, strain ELM1, hits give low values 1 | locus YKL067W, strain YNK1, hits give low values 0.948 | locus YKL101W, strain HSL1, hits give low values 0.969 | locus YKL193C, strain SDS22, hits give low values 0.994 | locus YKL203C, strain TOR2, hits give low values 1.08 | locus YLR133W, strain CKI1, hits give low values 0.992 | locus YLR403W, strain SFP1, hits give low values 0.985 | locus YML070W, strain DAK1, hits give low values 0.979 | locus YMR001C, strain CDC5, hits give low values 0.991 | locus YMR205C, strain PFK2 (second series), hits give low values 0.981 | locus YMR277W, strain FCP1, hits give low values 0.965 | locus YNL006W, strain LST8, hits give low values 1.01 | locus YNL020C, strain ARK1, hits give low values 0.982 | locus YNL161W, strain CBK1, hits give low values 0.995 | locus YNL183C, strain NPR1, hits give low values 1.02 | locus YNL207W, strain RIO2, hits give low values 0.979 | locus YNL222W, strain SSU72, hits give low values 0.986 | locus YNL307C, strain MCK1 (second series), hits give low values 0.954 | locus YOL078W, strain AVO1, hits give low values 0.99 | locus YOL136C, strain PFK27, hits give low values 0.963 | locus YOR061W, strain CKA2, hits give low values 0.995 | locus YOR119C, strain RIO1, hits give low values 1.02 | locus YOR231W, strain MKK1, hits give low values 1.02 | locus YOR329C, strain SCD5, hits give low values 0.995 | locus YPL031C, strain PHO85, hits give low values 0.993 | locus YPL153C, strain RAD53, hits give low values 0.967 | locus YPL204W, strain HRR25, hits give low values 0.96 | locus YPL209C, strain IPL1, hits give low values 0.994 | locus YPL256C, strain CLN2, hits give low values 0.909 | locus YPR025C, strain CCL1, hits give low values 0.997 | locus YPR106W, strain ISR1, hits give low values 0.976 | locus YPR111W, strain DBF20, hits give low values 0.956 | strain NNK1, hits give low values 0.988 | strain TSCII, hits give low values 0.978

— PubChem BioAssay AID1159580 (chemical genetic matrix, 2015)
